Several values for one entry are separate records, joined by “and”; a condition that tells them apart may be missing. Equal values may be shown once. Screen size: about 5,500 compounds; about 2,000 (36%) were called active. Roughly 18% stayed inconclusive and do not appear here. No stated cut-off is given here; in the data, active means normalized growth mostly below about 0.91 (no sharp cut-off); inconclusive means no clear call, values can overlap the other calls; inactive means mostly above about 0.92. The list shows a part of the results.
Assay: chemical genetic growth profiling, strain panel (AID 1159580);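 further: tested at 20 µM; growth read once vehicle control cultures reached saturation at 30 °C; 1 = growth at the plate median or of vehicle wells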
Details: S. cerevisiae deletion strains, growth OD

Measured: normalized growth

CC(=O)[C@@]1(O)CCC2C3C[C@H](C)C4=CC(=O)C=CC4(C)[C@@]3(F)[C@@H](O)C[C@@]21C (stereo partly drawn)
inactive: locus YAL013W, strain DEP1, stronger effect = lower value 0.995 | locus YAL021C, strain ccr4, stronger effect = lower value 0.965 | locus YAL026C, strain drs2, stronger effect = lower value 0.966 | locus YAL030W, strain snc1, stronger effect = lower value 0.961 | locus YBL061C, strain skt5, stronger effect = lower value 0.976 | locus YBR009C, strain hhf1, stronger effect = lower value 0.931 | locus YBR021W, strain FUR4, stronger effect = lower value 0.99 | locus YBR023C, strain chs3, stronger effect = lower value 0.969 | locus YBR171W, strain sec66, stronger effect = lower value 0.973 | locus YBR229C, strain ROT2, stronger effect = lower value 1.01 | locus YBR231C, strain swc5, stronger effect = lower value 0.975 | locus YBR279W, strain paf1, stronger effect = lower value 0.98 | locus YCL011C, strain gbp2, stronger effect = lower value 0.964 | locus YCL016C, strain dcc1, stronger effect = lower value 0.963 | locus YCL029C, strain bik1, stronger effect = lower value 0.997 | locus YCL069W, strain vba3, stronger effect = lower value 0.979 | locus YCR088W, strain abp1, stronger effect = lower value 0.973 | locus YDL005C, strain med2, stronger effect = lower value 0.962 | locus YDL035C, strain GPR1, stronger effect = lower value 0.986 | locus YDL040C, strain nat1, stronger effect = lower value 0.983 | locus YDL074C, strain BRE1, stronger effect = lower value 0.981 | locus YDL101C, strain DUN1, stronger effect = lower value 1.02 | locus YDL134C, strain PPH21, stronger effect = lower value 0.99 | locus YDL185W, strain tfp1, stronger effect = lower value 1.03 | locus YDL192W, strain arf1, stronger effect = lower value 1.01 | locus YDR001C, strain nth1, stronger effect = lower value 0.977 | locus YDR069C, strain doa4, stronger effect = lower value 0.969 | locus YDR101C, strain arx1, stronger effect = lower value 0.971 | locus YDR137W, strain rgp1, stronger effect = lower value 0.975 | locus YDR150W, strain NUM1, stronger effect = lower value 0.991 | locus YDR159W, strain sac3, stronger effect = lower value 0.929 | locus YDR162C, strain NBP2, stronger effect = lower value 0.984 | locus YDR195W, strain ref2 0.98 | locus YDR297W, strain sur2, stronger effect = lower value 0.975 | locus YDR318W, strain mcm21, stronger effect = lower value 1.01 | locus YDR334W, strain swr1, stronger effect = lower value 0.976 | locus YDR335W, strain msn5, stronger effect = lower value 0.965 | locus YDR388W, stronger effect = lower value 1.01 | locus YDR392W, strain spt3, stronger effect = lower value 0.936 | locus YDR502C, strain sam2, stronger effect = lower value 1.01 | locus YEL003W, strain gim4, stronger effect = lower value 0.971 | locus YEL037C, strain rad23, stronger effect = lower value 0.975 | locus YEL061C, strain CIN8 (second series), stronger effect = lower value 0.962 | locus YEL061C, strain CIN8, stronger effect = lower value 0.989 | locus YER015W, strain faa2, stronger effect = lower value 0.977 | locus YER016W, strain bim1, stronger effect = lower value 0.933 | locus YER110C, stronger effect = lower value 1.02 | locus YER111C, strain swi4, stronger effect = lower value 0.969 | locus YER155C, strain BEM2 (second series), stronger effect = lower value 1.03 | locus YER155C, strain BEM2, stronger effect = lower value 1.01 | locus YER167W, strain BCK2, stronger effect = lower value 0.988 | locus YFR010W, strain ubp6, stronger effect = lower value 0.953 | locus YGL078C, strain dbp3, stronger effect = lower value 1 | locus YGL086W, strain mad1, stronger effect = lower value 0.985 | locus YGL167C, strain pmr1, stronger effect = lower value 0.977 | locus YGL173C, strain kem1, stronger effect = lower value 0.976 | locus YGL227W, strain vid30, stronger effect = lower value 0.988 | locus YGL240W, strain doc1, stronger effect = lower value 0.955 | locus YGL248W, strain PDE1, stronger effect = lower value 1.01 | locus YGL253W, strain hxk2, stronger effect = lower value 0.961 | locus YGR078C, strain PAC10, stronger effect = lower value 1 | locus YGR135W, strain pre9, stronger effect = lower value 1.05 | locus YGR252W, strain gcn5, stronger effect = lower value 1.08 | locus YHR013C, strain ard1, stronger effect = lower value 0.905 | locus YHR027C, strain rpn1, stronger effect = lower value 0.971 | locus YHR030C, strain SLT2, stronger effect = lower value 0.979 and 0.988 | locus YHR079C, strain IRE1 (second series), stronger effect = lower value 1.01 | locus YHR079C, strain IRE1, stronger effect = lower value 0.971 | locus YHR094C, strain hxt1, stronger effect = lower value 1.01 | locus YHR129C, strain ARP1, stronger effect = lower value 1.01 | locus YHR142W, strain chs7, stronger effect = lower value 0.96 | locus YHR200W, strain rpn10, stronger effect = lower value 1.01 | locus YIL066C, strain RNR3, stronger effect = lower value 0.996 | locus YIL073C, strain SPO22, stronger effect = lower value 1.02 | locus YIL125W, strain kgd1, stronger effect = lower value 1 | locus YIR030C, strain dcg1, stronger effect = lower value 1 | locus YJL092W, strain hpr5, stronger effect = lower value 0.983 | locus YJL095W, strain BCK1 (second series), stronger effect = lower value 0.985 | locus YJL095W, strain BCK1, stronger effect = lower value 1.02 and 0.999 | locus YJL115W, strain asf1, stronger effect = lower value 0.954 | locus YJL129C, strain trk1, stronger effect = lower value 0.968 | locus YJL134W, strain LCB3, stronger effect = lower value 1.01 | locus YJL154C, strain vps35, stronger effect = lower value 0.984 | locus YJL164C, strain tpk1, stronger effect = lower value 0.937 | locus YJL166W, strain qcr8, stronger effect = lower value 0.979 | locus YJL168C, strain set2, stronger effect = lower value 1 | locus YJL187C, strain SWE1 (second series), stronger effect = lower value 1.02 | locus YJR043C, strain POL32, stronger effect = lower value 0.99

— PubChem BioAssay AID1159580 (chemical genetic matrix, 2015)
